A selection: hits, their analogues and other compounds. The true share with any hit is near 4.1%.
Gli-Sufu block – Gli-Sufu pathway antagonists, primary screen, luciferase luminescence, Sufu-KO-LIGHT cells, uHTS. inhibition, % at 5 µM. Sufu-KO-LIGHT fibroblasts, Gli luciferase reporter luminescence. 0.74% of 340,000 active;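 active = inhibition above about 55%, limit read from the data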;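 note: 0% = DMSO-treated cells and 100% = wells with medium but no cells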
KLF5 inhibitor – KLF5 expression inhibitors, primary screen, DLD-1 cells, luminescence | DLD-1 KLF5 promoter-luciferase reporter | inhibition, % at 5 µM | 0.23% of 290,000 active | AID 1700, 2009;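 active = inhibition above a per-plate limit of that plate's mean compound inhibition plus 3 SD, cut at about 60% in these data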;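 note: 0% = DMSO wells and 100% = LY294002 at 200 µM; higher means less KLF5 promoter-driven luciferase light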
Jurkat NFkB inh – inhibitors of induced NF-kB luciferase reporter, primary screen, TCR NF-kB activation inhibitor project, cell-based, luminescence, uHTS | 0.53% of 330,000 active | Jurkat, PMA/ionomycin-induced NF-kB luciferase reporter | inhibition, % at 4 µM; in the data active = inhibition above about 50%
Mdm2-MdmX inh – inhibitors of human Mdm2-MdmX association, primary screen, cell-based, luminescence, split luciferase, SaOS-2, uHTS. 3% of 330,000 active. SaOS-2 split-luciferase Mdm2/MdmX complementation. Protein Mdm4 (Homo sapiens) + E3 ubiquitin-protein ligase Mdm2 (Homo sapiens), …. AID 485346, 2010. inhibition, % at 8 µM;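 active = inhibition of at least 50% at 8 µM in the primary screen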
697 NFkB inh – inhibitors of PMA/ionomycin-induced NF-kB reporter, 697 cells, primary screen, B-cell NF-kB inhibitor project, cell-based, luminescence, uHTS. 0.33% of 330,000 active. inhibition, % at 4 µM. 697 B-cell NF-kB luciferase reporter, 16 h; in the data active = inhibition above about 35%
aSyn UTR inh – MLPCN primary screen, SNCA 5' untranslated region. alpha-synuclein 5'UTR reporter, inhibitor activity. inhibition, % (tested at 7.5 µM). 0.82% of 300,000 active. AID 1813, 2009; in the data active = inhibition above about 60%;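 note: H4 neuroglioblastoma cells stably carrying SNCA 5'UTR luciferase fusion; 0% = DMSO wells and 100% = positive control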
Mdm2 MdmX conf – Mdm2-MdmX complex disruptors, retested hits, confirmation, luminescence, single concentration | Mdm2-MdmX binding, luminescent assay | inhibition, % at 8 µM | shares compounds with Mdm2-MdmX inh | 55% of 10,000 active | AID 489028, 2010; in the data active = inhibition above about 40%
FLuc counter – full-length luciferase signal inhibition, confirmation, counter-screen for Mdm2/MdmX interaction inhibitor project, cell-based, single concentration, SaOS-2 | SaOS-2 full-length luciferase counterscreen, luminescence | shares compounds with Mdm2-MdmX inh | inhibition, % at 8 µM | 77% of 6,200 active;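 active = mean inhibition at 8 µM reaching about 37%, which flags the compound as non-specific, limit read from the data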;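 note: p53-null SaOS-2 cells with luciferase driven by a doxycycline-inducible promoter; compound on cells about two nights before reading with doxycycline added after day one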
* marks the source's active call; other numbers are inactive results; / = no result shown.

SMILES | Gli-Sufu block | KLF5 inhibitor | Jurkat NFkB inh | Mdm2-MdmX inh | 697 NFkB inh | aSyn UTR inh | Mdm2 MdmX conf | others
Cc1ccc(N=C2N=C(N)c3ccccc32)cc1C | -6 | -22 | -2 | 26 | -12 | -78 | /
O=C(NC(NC(=S)Nc1ccc(Cl)cc1Cl)C(Cl)(Cl)Cl)c1cccc([N+](=O)[O-])c1 (stereo not given) | 26 | 13 | -56 | 98* | -52 | -1 | 94* | FLuc counter=22
Cc1c(N=C2N=C(NC(=O)c3ccc(F)cc3)c3ccccc32)c(=O)n(-c2ccccc2)n1C | 0 | -5 | -1 | 81* | -13 | -5 | 7
CC1CCCN(S(=O)(=O)c2ccc(NC(=O)C3CCN(C(=O)c4ccco4)CC3)cc2)C1 (stereo not given) | 0 | -13 | 5 | -2 | -29 | 13 | /
O=C(NCc1nc(-c2ccc(C(F)(F)F)cc2)no1)Nc1cc(Cl)cc(Cl)c1 | 20 | -17 | 12 | 93* | 25 | -4 | 81* | FLuc counter=45*
O=C(Nc1ccc2nc3n(c(=O)c2c1)CCCCC3)c1cc([N+](=O)[O-])ccc1F | 15 | 10 | 29 | 98* | -83 | -42 | 79* | FLuc counter=22
C/C(=N\NC(=O)c1c(C)nc2ccccn12)c1ccccc1F | 17 | -34 | 0 | 7 | 1 | -20 | /
CCOc1ccc2c(c1)C(N(CCN1CCOCC1)C(=O)Nc1ccccc1)CC(C)(C)O2 (stereo not given) | 8 | -6 | -2 | 9 | -8 | 1 | /
O=C(Nc1ncccc1O)c1ccc(NS(=O)(=O)c2ccc3[nH]c(=O)[nH]c3c2)cc1 | 26 | / | 7 | 30 | -33 | / | /
C=CC[C@H](CC(=O)N(CCO)Cc1ccccc1)C(=O)N[C@H](COC(=O)[C@@H](CC=C)Cc1ccc(F)cc1)Cc1ccccc1 | 10 | / | 0 | 71* | -5 | / | 27
Cc1nnc(NCc2n[nH]c(=O)c3ccccc23)c2ccccc12 | 6 | -14 | -3 | 75* | 16 | 18 | 21
Cc1c(Cl)cnc(NC(=O)COC(=O)c2cccc(S(=O)(=O)N3c4ccccc4CC3C)c2)c1Cl (stereo not given) | -16 | -16 | 2 | 4 | 2 | 39 | /
NC(=O)c1ccc(NC(=O)COC(=O)c2c3c(nc4ccccc24)/C(=C\c2cccs2)CCC3)cc1 | -2 | 0 | 8 | 85* | 21 | 18 | 75* | FLuc counter=77*
Nc1nnn(CC(=O)N/N=C/c2ccc(Cl)cc2Cl)n1 | -1 | -15 | 11 | 3 | 12 | -16 | /
CC(=O)N1N=C(c2cccc(Cl)c2)OC1c1cccc([N+](=O)[O-])c1 (stereo not given) | 2 | -27 | -17 | 65* | -40 | 6 | -15
Cc1[nH]c2ccccc2c1/C=N/NC(=O)CCC(=O)NCc1ccccc1 | 3 | 6 | 2 | -14 | 16 | 29 | /
COc1ccc(-c2nc3ccccn3c2NCc2ccc3c(c2)OCO3)cc1 | -60 | -61 | -49 | -25 | -34 | -91 | /
COC(=O)N1C(=O)[C@](Cc2ccccc2)(c2ccccc2)N1C(=O)OC | -28 | -5 | 6 | 55* | 12 | -13 | 25
O=c1c2ccccc2nc(/C=C/c2cc(Br)ccc2O)n1CCO | 3 | / | 15 | 65* | 23 | -3 | 57* | FLuc counter=32
CCOC(=O)c1c(NC(=O)CSc2nnc(-c3c[nH]c4ccccc34)n2C)sc2c1CCCC2 | 3 | 3 | 14 | 61* | -23 | 10 | 15
COc1ccc(NC(=O)c2cccc3c2C(=O)c2ccc(-c4ccc(F)cc4OCc4ccccc4)cc2S3(=O)=O)cc1 | 7 | / | 2 | 78* | 6 | / | 31
CCCN(CCC)CCCNC(=S)Nc1ccc2nc(N3CCCC3)cc(C)c2c1 | 29 | -26 | 2 | 78* | -15 | -72 | 45* | FLuc counter=63*
COC(=O)c1cc2nc(-c3ccccc3)cc(C)n2n1 | -5 | -13 | -3 | 0 | -9 | 10 | /
